From ChEMBL document CHEMBL1961873, “Compounds: GSK PKIS; Assays: Nanosyn kinase panel” (2012)

Tests used:
[1] = target: T1, Serine/threonine-protein kinase Nek9 (Homo sapiens) (UniProt Q8TD19); conditions: at 1 µM;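 note: each value is a mean percent inhibition of NEK9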
T1 sequence (whole entry): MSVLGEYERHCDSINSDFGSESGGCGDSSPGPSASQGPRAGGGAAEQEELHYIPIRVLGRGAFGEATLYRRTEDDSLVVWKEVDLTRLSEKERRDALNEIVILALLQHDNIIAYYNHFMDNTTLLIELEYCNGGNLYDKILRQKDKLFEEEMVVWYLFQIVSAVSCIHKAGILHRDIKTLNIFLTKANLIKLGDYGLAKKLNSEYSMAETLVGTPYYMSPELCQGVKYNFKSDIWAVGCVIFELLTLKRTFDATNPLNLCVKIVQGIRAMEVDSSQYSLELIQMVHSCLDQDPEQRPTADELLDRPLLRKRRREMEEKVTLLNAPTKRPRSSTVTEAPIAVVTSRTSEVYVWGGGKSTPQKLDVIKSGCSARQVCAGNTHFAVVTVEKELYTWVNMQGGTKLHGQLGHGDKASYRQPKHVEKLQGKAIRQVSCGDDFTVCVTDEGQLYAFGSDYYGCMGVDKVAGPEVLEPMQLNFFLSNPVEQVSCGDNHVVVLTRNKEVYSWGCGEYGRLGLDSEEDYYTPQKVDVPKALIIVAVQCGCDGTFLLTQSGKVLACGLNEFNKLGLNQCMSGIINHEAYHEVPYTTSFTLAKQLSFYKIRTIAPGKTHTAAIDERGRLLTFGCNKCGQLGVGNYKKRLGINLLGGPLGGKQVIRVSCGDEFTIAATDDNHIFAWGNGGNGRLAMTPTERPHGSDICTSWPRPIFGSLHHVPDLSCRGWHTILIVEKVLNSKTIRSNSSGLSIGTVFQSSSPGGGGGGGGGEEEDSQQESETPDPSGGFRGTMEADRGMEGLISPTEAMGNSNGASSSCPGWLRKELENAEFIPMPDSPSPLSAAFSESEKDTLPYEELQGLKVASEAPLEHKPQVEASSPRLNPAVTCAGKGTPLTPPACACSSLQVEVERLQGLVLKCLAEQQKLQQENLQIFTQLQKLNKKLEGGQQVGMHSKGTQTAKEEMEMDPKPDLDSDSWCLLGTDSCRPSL

[2] = target: Serine/threonine-protein kinase PLK1 (Homo sapiens) (UniProt P53350); conditions: at 0.1 µM
Sequence of Serine/threonine-protein kinase PLK1 (Homo sapiens) (P53350 whole entry): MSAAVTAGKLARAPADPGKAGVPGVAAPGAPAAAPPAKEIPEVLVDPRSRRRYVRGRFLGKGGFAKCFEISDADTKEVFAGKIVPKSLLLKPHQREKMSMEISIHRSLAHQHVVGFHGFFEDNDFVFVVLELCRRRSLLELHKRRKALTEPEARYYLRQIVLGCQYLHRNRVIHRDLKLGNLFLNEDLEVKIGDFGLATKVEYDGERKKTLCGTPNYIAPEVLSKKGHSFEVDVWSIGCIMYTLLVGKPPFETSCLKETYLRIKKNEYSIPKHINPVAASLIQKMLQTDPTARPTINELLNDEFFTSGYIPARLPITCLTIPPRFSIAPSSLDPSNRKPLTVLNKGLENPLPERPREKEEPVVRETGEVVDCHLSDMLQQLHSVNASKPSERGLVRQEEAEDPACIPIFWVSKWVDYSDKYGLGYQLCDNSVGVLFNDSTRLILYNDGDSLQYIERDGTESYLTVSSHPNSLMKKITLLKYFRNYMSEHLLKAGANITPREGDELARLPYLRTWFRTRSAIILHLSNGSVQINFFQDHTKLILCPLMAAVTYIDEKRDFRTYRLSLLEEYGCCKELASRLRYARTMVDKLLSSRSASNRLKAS

[3] = target: Serine/threonine-protein kinase PLK1 (Homo sapiens) (UniProt P53350); conditions: at 1 µM
[4] = target: T2, Dual specificity protein kinase TTK (Homo sapiens) (UniProt P33981); conditions: at 0.1 µM
T2 sequence (whole entry): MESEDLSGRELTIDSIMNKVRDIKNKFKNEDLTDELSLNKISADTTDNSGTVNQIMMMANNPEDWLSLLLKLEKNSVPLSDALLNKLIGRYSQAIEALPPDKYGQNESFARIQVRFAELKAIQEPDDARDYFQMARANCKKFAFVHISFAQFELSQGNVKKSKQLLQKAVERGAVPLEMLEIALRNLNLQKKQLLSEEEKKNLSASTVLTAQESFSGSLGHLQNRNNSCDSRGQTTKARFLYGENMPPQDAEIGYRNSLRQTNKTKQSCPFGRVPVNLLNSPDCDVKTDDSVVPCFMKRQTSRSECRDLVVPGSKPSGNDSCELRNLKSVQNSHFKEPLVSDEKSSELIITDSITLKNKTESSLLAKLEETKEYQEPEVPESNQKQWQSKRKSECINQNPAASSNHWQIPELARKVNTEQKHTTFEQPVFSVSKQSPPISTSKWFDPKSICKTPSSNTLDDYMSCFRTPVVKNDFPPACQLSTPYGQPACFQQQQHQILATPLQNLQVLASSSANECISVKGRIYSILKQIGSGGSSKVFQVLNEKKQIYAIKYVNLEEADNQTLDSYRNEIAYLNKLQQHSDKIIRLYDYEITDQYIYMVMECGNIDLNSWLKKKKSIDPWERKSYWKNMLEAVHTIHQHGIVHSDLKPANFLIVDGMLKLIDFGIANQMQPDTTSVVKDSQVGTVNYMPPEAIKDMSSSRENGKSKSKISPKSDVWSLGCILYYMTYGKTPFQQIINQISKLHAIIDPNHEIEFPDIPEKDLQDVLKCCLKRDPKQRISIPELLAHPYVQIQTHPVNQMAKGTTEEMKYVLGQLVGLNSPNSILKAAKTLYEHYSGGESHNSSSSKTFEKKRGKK

[5] = tested on: T3, Receptor-type tyrosine-protein kinase FLT3 (Homo sapiens), P36888 [D835Y]; conditions: at 1 µM
T3 sequence (whole entry): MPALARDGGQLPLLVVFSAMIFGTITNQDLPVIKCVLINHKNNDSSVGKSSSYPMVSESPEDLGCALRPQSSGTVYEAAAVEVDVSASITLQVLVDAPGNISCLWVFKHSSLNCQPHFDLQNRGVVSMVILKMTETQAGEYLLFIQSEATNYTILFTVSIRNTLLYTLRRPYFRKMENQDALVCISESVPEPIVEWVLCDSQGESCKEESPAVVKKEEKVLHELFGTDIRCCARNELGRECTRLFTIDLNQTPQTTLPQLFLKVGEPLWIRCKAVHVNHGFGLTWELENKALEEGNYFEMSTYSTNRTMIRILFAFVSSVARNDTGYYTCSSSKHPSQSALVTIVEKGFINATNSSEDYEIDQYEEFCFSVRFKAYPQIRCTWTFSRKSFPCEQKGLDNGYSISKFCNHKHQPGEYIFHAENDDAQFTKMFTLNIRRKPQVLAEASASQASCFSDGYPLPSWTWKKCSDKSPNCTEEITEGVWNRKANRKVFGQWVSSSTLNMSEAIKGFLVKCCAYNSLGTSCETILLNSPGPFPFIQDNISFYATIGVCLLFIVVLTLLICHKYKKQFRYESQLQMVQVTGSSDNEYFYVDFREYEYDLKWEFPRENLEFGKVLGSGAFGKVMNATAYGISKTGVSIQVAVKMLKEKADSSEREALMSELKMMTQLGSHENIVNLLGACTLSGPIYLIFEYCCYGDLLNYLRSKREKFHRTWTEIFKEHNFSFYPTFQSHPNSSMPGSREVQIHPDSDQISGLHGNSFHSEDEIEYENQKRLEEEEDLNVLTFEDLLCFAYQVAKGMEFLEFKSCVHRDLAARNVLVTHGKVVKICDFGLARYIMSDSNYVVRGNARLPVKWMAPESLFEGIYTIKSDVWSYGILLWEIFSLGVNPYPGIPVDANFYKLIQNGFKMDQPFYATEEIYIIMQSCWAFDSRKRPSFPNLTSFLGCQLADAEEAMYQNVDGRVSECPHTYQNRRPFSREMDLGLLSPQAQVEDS

[6] = target: Vascular endothelial growth factor receptor 3 (Homo sapiens) (UniProt P35916); conditions: at 0.1 µM
Sequence of Vascular endothelial growth factor receptor 3 (Homo sapiens) (P35916 whole entry): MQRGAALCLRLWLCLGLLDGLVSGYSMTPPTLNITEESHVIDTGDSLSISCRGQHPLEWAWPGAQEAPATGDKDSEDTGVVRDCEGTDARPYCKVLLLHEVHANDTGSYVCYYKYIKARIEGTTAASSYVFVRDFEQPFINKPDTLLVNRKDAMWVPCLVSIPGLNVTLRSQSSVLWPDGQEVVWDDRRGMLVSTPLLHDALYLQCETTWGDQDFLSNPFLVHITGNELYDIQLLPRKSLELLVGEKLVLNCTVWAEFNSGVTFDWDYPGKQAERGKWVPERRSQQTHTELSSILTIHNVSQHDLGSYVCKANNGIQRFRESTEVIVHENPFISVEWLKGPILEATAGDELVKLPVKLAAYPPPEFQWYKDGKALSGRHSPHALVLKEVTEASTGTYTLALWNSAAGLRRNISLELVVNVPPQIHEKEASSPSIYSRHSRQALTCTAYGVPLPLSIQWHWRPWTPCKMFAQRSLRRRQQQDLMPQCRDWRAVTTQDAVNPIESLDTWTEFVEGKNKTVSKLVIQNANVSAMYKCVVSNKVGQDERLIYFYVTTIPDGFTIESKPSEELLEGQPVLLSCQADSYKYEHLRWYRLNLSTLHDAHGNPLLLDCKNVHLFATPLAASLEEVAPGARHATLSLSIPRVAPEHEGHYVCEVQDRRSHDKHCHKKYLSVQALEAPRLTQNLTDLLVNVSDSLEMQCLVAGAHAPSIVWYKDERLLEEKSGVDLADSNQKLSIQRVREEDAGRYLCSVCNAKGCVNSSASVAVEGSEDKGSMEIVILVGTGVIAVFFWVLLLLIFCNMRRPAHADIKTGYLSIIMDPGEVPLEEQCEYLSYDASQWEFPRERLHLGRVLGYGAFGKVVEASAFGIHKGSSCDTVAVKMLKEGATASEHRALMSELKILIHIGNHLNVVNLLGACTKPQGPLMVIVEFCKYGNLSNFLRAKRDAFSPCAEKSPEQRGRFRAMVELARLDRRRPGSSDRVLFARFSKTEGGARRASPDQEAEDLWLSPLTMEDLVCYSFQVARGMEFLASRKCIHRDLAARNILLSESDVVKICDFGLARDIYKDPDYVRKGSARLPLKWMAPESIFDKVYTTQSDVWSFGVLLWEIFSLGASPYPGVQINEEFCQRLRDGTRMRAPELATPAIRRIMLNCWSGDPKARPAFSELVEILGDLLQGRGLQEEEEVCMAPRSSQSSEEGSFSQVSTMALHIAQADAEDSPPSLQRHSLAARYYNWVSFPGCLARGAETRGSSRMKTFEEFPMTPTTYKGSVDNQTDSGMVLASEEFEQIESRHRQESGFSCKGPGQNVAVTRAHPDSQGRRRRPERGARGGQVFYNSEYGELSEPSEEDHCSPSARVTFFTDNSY

[7] = target: Vascular endothelial growth factor receptor 3 (Homo sapiens) (UniProt P35916); conditions: at 1 µM
[8] = target: Macrophage colony-stimulating factor 1 receptor (Homo sapiens) (UniProt P07333); conditions: at 0.1 µM
Sequence of Macrophage colony-stimulating factor 1 receptor (Homo sapiens) (P07333 whole entry): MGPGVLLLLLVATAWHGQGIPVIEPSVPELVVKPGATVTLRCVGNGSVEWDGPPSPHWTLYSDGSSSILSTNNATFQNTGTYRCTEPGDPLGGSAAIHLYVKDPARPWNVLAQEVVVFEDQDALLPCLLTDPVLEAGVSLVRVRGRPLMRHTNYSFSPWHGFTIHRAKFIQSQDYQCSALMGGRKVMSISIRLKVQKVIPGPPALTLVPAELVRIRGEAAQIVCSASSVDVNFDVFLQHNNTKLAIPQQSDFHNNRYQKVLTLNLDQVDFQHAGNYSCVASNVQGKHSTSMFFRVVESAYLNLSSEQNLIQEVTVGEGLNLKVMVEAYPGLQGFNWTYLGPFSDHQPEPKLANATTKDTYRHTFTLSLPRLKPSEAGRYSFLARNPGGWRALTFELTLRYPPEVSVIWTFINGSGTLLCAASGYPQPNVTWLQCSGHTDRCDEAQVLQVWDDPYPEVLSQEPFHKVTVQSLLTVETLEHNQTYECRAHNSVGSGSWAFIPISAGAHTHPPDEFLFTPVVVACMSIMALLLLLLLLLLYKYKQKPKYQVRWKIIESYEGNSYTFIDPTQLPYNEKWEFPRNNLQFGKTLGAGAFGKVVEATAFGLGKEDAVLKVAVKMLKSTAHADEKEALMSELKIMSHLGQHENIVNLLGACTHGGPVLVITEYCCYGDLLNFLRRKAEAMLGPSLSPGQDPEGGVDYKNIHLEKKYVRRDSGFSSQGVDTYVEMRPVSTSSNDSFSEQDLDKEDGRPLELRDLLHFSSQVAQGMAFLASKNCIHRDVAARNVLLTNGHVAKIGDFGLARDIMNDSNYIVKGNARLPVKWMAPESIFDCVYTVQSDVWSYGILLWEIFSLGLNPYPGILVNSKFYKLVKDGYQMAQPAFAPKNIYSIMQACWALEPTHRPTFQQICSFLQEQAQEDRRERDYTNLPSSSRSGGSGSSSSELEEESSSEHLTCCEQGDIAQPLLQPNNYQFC

[9] = target: Macrophage colony-stimulating factor 1 receptor (Homo sapiens) (UniProt P07333); conditions: at 1 µM
[10] = target: Tyrosine-protein kinase Fyn (Homo sapiens) (UniProt P06241); conditions: at 0.1 µM
Sequence of Tyrosine-protein kinase Fyn (Homo sapiens) (P06241 2-537 limits assumed): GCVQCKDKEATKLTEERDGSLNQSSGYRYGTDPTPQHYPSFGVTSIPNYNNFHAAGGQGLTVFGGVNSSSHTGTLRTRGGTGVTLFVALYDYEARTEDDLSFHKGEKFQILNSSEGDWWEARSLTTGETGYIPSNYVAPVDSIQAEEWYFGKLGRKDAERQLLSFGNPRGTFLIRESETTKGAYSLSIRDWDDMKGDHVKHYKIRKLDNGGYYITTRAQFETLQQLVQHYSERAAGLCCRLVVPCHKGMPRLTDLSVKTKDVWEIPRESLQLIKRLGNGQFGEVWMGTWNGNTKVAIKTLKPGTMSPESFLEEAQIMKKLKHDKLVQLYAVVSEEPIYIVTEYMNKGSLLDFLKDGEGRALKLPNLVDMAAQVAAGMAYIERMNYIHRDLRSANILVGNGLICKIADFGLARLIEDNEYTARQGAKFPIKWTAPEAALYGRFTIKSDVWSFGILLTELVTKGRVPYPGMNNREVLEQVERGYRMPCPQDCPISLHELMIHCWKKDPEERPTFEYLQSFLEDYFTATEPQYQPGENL

Row | SMILES | inhibition [1] | inhibition [2] | inhibition [3] | inhibition [4] | inhibition [5] | inhibition [6] | inhibition [7] | inhibition [8] | inhibition [9] | inhibition [10]
1 | CC1=C(C(=O)Nc2ccc3[nH]ncc3c2)C(c2ccc(Cl)c(Cl)c2)CC(=O)N1 (stereo not given) | 3.13% | 2.57% | 1.43% | 2.15% | 0.84% | -2.61% | 1% | -0.52% | 1.97% | 1.91%
2 | NC(=O)c1ccc(-c2nc(-c3ccccn3)c(-c3ccc4c(c3)OCO4)[nH]2)cc1 | 6.43% | 5.18% | 2.1% | 6.47% | 1.63% | 0.44% | -0.31% | 1.36% | 2.49% | 1.15%
3 | COc1cc(C=NNc2ncnc3c2cnn3-c2ccccc2)ccc1O | 1.08% | 2.41% | 3.03% | 3.02% | 56.8% | 5.09% | 24.4% | 7.04% | 26.8% | 11%
4 | CS(=O)(=O)CCNCc1nc(-c2ccc3ncnc(Nc4ccc(F)c(Cl)c4)c3c2)cs1 | -7.92% | 1.65% | 1.15% | 1.71% | 5.8% | 3.61% | 6.4% | 1.81% | 3.54% | -1.21%
5 | CS(=O)(=O)Nc1ccc(N/C=C2\C(=O)Nc3ccccc32)cc1 | 9.7% | -2.87% | -1.15% | -2.98% | 59.1% | 4.02% | 30.6% | 7.03% | 41.7% | 0.12%
6 | CN(C)c1cc2c(Nc3ccc4nc(Cc5ccccc5)[nH]c4c3)ncnc2cn1 | 10.6% | 6.15% | 6.34% | 13.2% | -1.97% | 7.56% | 11.3% | 4.7% | 15.4% | 4.62%
7 | O=C1NC(=O)C(c2cccc(Cl)c2)=C1Nc1ccc(O)c(Cl)c1 | 8.97% | 2.84% | 3.21% | 2.22% | 3.58% | 1.15% | 13.3% | 5.89% | 46.8% | 2.3%
8 | CC1=C(C(=O)Nc2ccc3[nH]ncc3c2)C(c2ccc(F)cc2)NC(=O)N1 (stereo not given) | 3.09% | 2.01% | 1.91% | 3.79% | -1.48% | 18.2% | 15.4% | 1.12% | 0.9% | 1.72%
9 | [O-][S+]1CCN(Cc2ccc(-c3ccc4ncnc(Nc5ccc(OCc6ccccc6)c(F)c5)c4c3)o2)CC1 | 4.38% | 2.17% | 1.22% | 5.89% | 1.92% | -0.55% | 0.47% | 0.26% | 3.3% | 0.67%
10 | CCCN1CCC=C(c2ccc(Nc3nc(Nc4ccccc4C(N)=O)c4cc[nH]c4n3)c(C)c2)C1 | 7.97% | 13.9% | 53.6% | 70.8% | 20.8% | 9% | 26.6% | 27.4% | 63.1% | 4.83%
11 | NCc1ccc(-c2nc(-c3ccc(Cl)c(O)c3)c(-c3ccncc3)[nH]2)cc1 | -0.05% | 4.25% | 2.1% | 2.08% | 1.57% | 19.7% | 69% | 0.23% | 5.68% | 5.91%
12 | Nc1ncnc2occ(-c3ccc(NC(=O)Nc4cc(C(F)(F)F)cc(C(F)(F)F)c4)cc3)c12 | -1.98% | 2.75% | 1.86% | 1.59% | 33.2% | 9.31% | 56.5% | 51.2% | 95.3% | 0.55%
13 | Cn1cc(C=C2C(=O)Nc3cccnc32)c2ccccc21 | 4.67% | 2.71% | 1.58% | 9.66% | 77.5% | 4.88% | 30.3% | 6.48% | 30.9% | 4.64%
14 | COc1ccc(-c2nn3ncccc3c2-c2ccnc(Nc3ccc(Cl)c(C(F)(F)F)c3)n2)cc1 | 6.74% | 0.21% | 3.01% | 5.35% | -6.5% | -0.61% | 3.27% | -1.71% | 5.03% | 3.8%
15 | Fc1cccc(COc2ccc(Nc3ncnc4sc(-c5cccs5)cc34)cc2Cl)c1 | 2.21% | 1.64% | 2.97% | 2.43% | 4.36% | 3.77% | 3.65% | 0.1% | 11.2% | 1.11%
16 | CCCN1CCC(Oc2cc(Nc3nc(Nc4cccc(F)c4C(N)=O)c4cc[nH]c4n3)c(OC)cc2Cl)CC1 | -2.13% | 8.91% | 47.5% | 3.35% | -3.06% | 12.3% | 14.6% | -0.53% | 3.9% | 1.38%
